These results are taken from PubChem BioAssay AID1745848 (National Center for Advancing Translational Sciences (NCATS), 2022).

In all, about 2,100 compounds went through this assay and about 940 (45%) were called active. Roughly 48% stayed inconclusive and do not appear here. Calls follow the shape of the dose curve; as a rule, active = well fitted inhibition curve with a large enough effect; inconclusive = small, poorly fitted or top-dose-only effect; inactive = no such curve, though single readings can be large or run the other way. So high a share suggests a set chosen from earlier hits. Some of the results follow.
Potency is read from the fitted curve at half-maximal effect.

The test can be described thus: Confirmatory qHTS for Inhibitors of ATXN expression. Also: nearly all actives have a fitted effect of over 65% in size.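 As to activity change, negative = inhibition: 0% = DMSO vehicle wells and -100% = medium-only wells without cells.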 The settings on record: ATXN2-luciferase reporter cells, luminescence, 24 h; series mostly up to 11.5 µM; activity change, negative = inhibition: at the top concentration. An excerpt:
PI: Daniel Scoles Ph.D. University of Utah School of Medicine, Salt Lake City, Utah MLPCN Grant: NS073009 Spinocerebellar ataxia type 2 (SCA2) is a multisystem neurodegenerative disease caused by a dominantly acting mutation leading to expansion of a polyQ domain in the ataxin-2 protein (ATXN2). SCA2 patients develop progressive ataxia and later lose function in other neuronal systems. Prominent parkinsonian signs develop in some patients. Like many neurodegenerative disorders, no symptomatic or disease-modifying treatments are known. The primary objective of the proposed research is to identify compounds inhibiting ATXN2 expression and to test them for efficacy in SCA2 mouse models. We have developed a cell-based assay paired with an in vivo mouse model using identical luciferase expression constructs. This approach takes advantage of an ATXN2-luciferase transgene, with the luciferase gene flanked by the upstream and downstream portions of the ATXN2 gene. Here we describe a 5-7 dose quantitative high thoroughput screen (qHTS) for compounds lowering ATXN2 expression. We screened the NIH Molecular Libraries Small Molecule Repository (MLSMR) and NCGC's mechanistically annotated (MIPE) and drug repurposing (NPC) collections of compounds for lowering expression of an ATXN2-luciferase reporter in HEK-293 cells. The assay is a multiplexed cell viability assay to ensure target reduction in the absence of cytotoxicity. Secondary qHTS assays included a CMV-luciferase reporter expressed in HEK-293 cells as well as a biochemical assay using recombinant luciferase to detect inhibitors of the reporter enzyme. Compounds that inhibit ATXN2 expression but is not cytotoxic were selected for confirmatory and secondary screens.
PROTOCOL TABLE (as described by Inglese J, Shamu CE and Guy RK. 2007) SEQUENCE No. (e.g., 1, 2, 3, etc.); PARAMETER (e.g., Cells, Incubation, Reagent, etc.); VALUE; DESCRIPTION. 1; Cells; 4 uL; white, solid bottom, 1536-well Greiner assay plate. 2; Incubation; 2 hr; 37 degree C in 5% humidified CO2. 3; Compounds; 23 nL; Kalypsis pintool (Wako USA) equipped with a 1536-well pin head. 4; Incubation; 24 hr; 37 degree C in 5% humidified CO2. 5; Reagent; 1 uL; Gly-Phe-7-Amino-4-trifluoromethylcoumarin. 6; Incubation; 30 min; 37 degree C in 5% humidified CO2. 7; Detection; Fluorescence; ViewLux plate reader (PerkinElmer). 8; Reagent; 3 uL; SteadyGlo luciferase solution (Promega). 9; Incubation; 5 min; room temperature. 10; Detection; Luminescence; ViewLux plate reader (PerkinElmer). NOTES (numbers refer to Sequence numbers above) 1. […] expressing ATXN2-luciferase reporter were suspended in phenol-red free DMEM and dispensed in assay plates using a Multidrop Combi dispenser (Thermo Fisher Scientific). Wells containing medium only were plated on each plate, and values were used to normalize (100% inhibition) in the luciferase and CellTiter-Fluor assays. 2. Assay plates were incubated. Evaporation was prevented by covering assay plates with metal lids containing holes to allow gas diffusion. 3. Compounds were added in a dose response manner with the final concentrations of 57, 11.4, 2.28, 0.46, 0.091, 0.018, 0.0037 uM. Vehicle-only plates, with DMSO being pin-transferred to columns 5-48, were inserted uniformly at the beginning and the end of each library to monitor and record any shifts in assay performance. 5. 125 uM Gly-Phe-7-Amino-4-trifluoromethylcoumarin (MP Biomedicals) working concentration was used at a final concentration of 25 uM. 7. To assess cell viability; the assay plates were read using the ViewLux high-throughput CCD imager (PerkinElmer), wherein single end-point fluorescence measurement was acquired (excitation 405/10; emission 540/25 nm). 8. Detection reagent SteadyGlo Luciferase (Promega) was added to the assay plate. 10. Luminescence is then measured on the ViewLux imager equipped with a clear emission filter using a 2 sec exposure. […]
For orientation: qHTS replaces the single test concentration by a dilution series.
Consider `Cc1ccc(Cc2cnc(N3C(=N)SC(C)C3=O)s2)cc1` (stereo not given), for which the “activity change, negative = inhibition” value is -5.04% (inactive). As to `CCCC(=O)NC(c1ccc(Cl)cc1)c1ccc2cccnc2c1O` (stereo not given), the Potency is 1.58 µM (active). For `COC1=C(c2ccccc2)C(=O)c2ccccc2C1=O`, the “activity change, negative = inhibition” value was -16.5% (inactive). Take `Oc1c(CN2CCN(c3ccccc3)CC2)cc(Br)c2cccnc12`: the Potency is 1.26 µM (active).

As for `COc1cc(Br)cc(/C=N/NC(=O)Cc2ccc(C(F)(F)F)cc2[N+](=O)[O-])c1O`, the Potency is 10 µM (active).

Turning to `COc1cc(C(=O)O/N=C(\N)Cc2ccc([N+](=O)[O-])cc2)cc(OC)c1OC`, the Potency is 2.82 µM (active). The same measure, in the same setting: to `Cc1ccc(/C=N/NC(=O)C2=NNC(c3ccccc3)(c3ccccc3)C2)c(O)c1` belongs 2.82 µM (active); to `O=C(N/N=C/c1cc(Br)ccc1OC(=O)c1ccc(Br)cc1)c1ccncc1`, 2.82 µM (active); to `Cc1ccc2cc(C3C(C#N)=C(N)Oc4c3ccc3cccnc43)c(=O)[nH]c2c1` (stereo not given), 6.31 µM (active). Still for that read-out and setting: to `Oc1c(C(Nc2ccccn2)c2ccccn2)ccc2cccnc12` (stereo not given) belongs 3.16 µM (active). As for `Cc1cc(C)nc(NNS(=O)(=O)c2ccc(F)c(Cl)c2)n1`, the “activity change, negative = inhibition” value is -3.25% (inactive). Take `Cc1[nH]n2c(=O)cc(C(C)(C)C)nc2c1-c1ccccc1`: the Potency was 7.08 µM (active). In the case of `Cn1c(SCC(=O)N/N=C/c2ccc([N+](=O)[O-])s2)nnc1-c1ccc(Cl)cc1`, the Potency was 10 µM (active). Still for that read-out and setting: in the case of `COc1ccc(-c2csc(NC(=O)C3CCN(c4ncnc5sc(C)c(C)c45)CC3)n2)cc1OC` it was 3.98 µM (active); in that of `CCn1c2ccccc2c2cc(C3C(C#N)=C(N)Oc4n[nH]c(COC)c43)ccc21` (stereo not given), 2.82 µM (active). Same read-out and setting: to `O=C(NCc1cc(C(F)(F)F)ccc1Cl)c1cccc2c1C(=O)c1ccc(N3CCOCC3)cc1S2(=O)=O` belongs 3.98 µM (active).

Regarding `Cc1cccc(C2=NN(c3ccccc3)[C@H](CO)[C@H]2c2ccc(Cl)cc2)c1`, the “activity change, negative = inhibition” value is -19.7% (inactive). For the compound `Cn1c(/C=C/c2ccc(Cl)cc2)c([N+](=O)[O-])c(=O)n(C)c1=O`, the Potency was 22.4 µM (active). Still for that read-out and setting: to `COc1cccc(/C=N/NC(=O)CSc2ccccc2C)c1O` belongs 12.6 µM (active). In the case of `COc1cc(CC(=O)Nc2nc(-c3ccc(F)c(F)c3)cs2)cc(OC)c1OC`, the Potency was 3.98 µM (active).

Turning to `COc1ccccc1-c1cc2nc(-c3ccccc3)cc(N3CCN(C(=O)c4ccco4)CC3)n2n1`, the Potency is 12.6 µM (active).

With `Cn1nnnc1Sc1ncnc2scc(-c3ccccc3Cl)c12`, the Potency was 3.16 µM (active).

Turning to `Cn1nnnc1Sc1ncnc2scc(-c3ccsc3)c12`, the Potency is 14.1 µM (active). For `CCCC(=O)NC(c1ccc(Cl)cc1Cl)c1ccc2cccnc2c1O` (stereo not given), the Potency is 2.82 µM (active). Still for that read-out and setting: in the case of `Cc1ccc(C)c(NC(=O)CSc2n[nH]c(-c3ccccn3)n2)c1` it was 22.4 µM (active); in that of `O=C(N/N=C/c1c(O)n(Cc2ccccc2)c(=O)c2ccccc12)c1cccnc1`, 15.8 µM (active); in that of `CC1CCN(Cc2c(C(=O)N/N=C/c3cc(Br)ccc3O)nnn2-c2nonc2N)CC1`, 0.794 µM (active). Same read-out and setting: in the case of `O=C(NCC(=O)N1CC(O)CC1C(=O)N1CCCC1C(=O)OCc1ccccc1)OCc1ccccc1` (stereo not given) it was 3.16 µM (active); in that of `Cc1nn(-c2ccccc2)c2nc(-c3cccs3)cc(C(=O)NN)c12`, 14.1 µM (active). With `CC1(C(=O)N/N=C/c2ccc([N+](=O)[O-])o2)CC1(Br)Br` (stereo not given), the Potency was 22.4 µM (active). With `c1ccc(Cn2c(-c3ccccc3)c[n+]3c2SCCC3)cc1`, the “activity change, negative = inhibition” value is -25.9% [at 57.5 µM] (inactive). As to `O=C(Nc1ccc(OCC(F)(F)C(F)F)c(C(F)(F)F)c1)c1ccc(Cl)cc1`, the Potency is 3.55 µM (active).

In the case of `CCn1c(COc2ccccc2C)nnc1SCC(=O)N1CCN(c2ccccc2)CC1`, the Potency is 14.1 µM (active). As for `Cc1cccc(/C=N/NC(=O)c2c(-c3ccccc3)noc2C)c1O`, the Potency is 1.26 µM (active).

As to `Fc1ccc2[nH]c3c(N4CCc5ccccc5C4)ncnc3c2c1`, the Potency is 3.98 µM (active).

For `CCOc1ccccc1N1CCN(c2ncnc3scc(-c4ccc(OC)cc4)c23)CC1`, the Potency is 28.2 µM (active). Consider `CCCCC(=O)NC(c1ccc(N(CC)CC)cc1)c1ccc2cccnc2c1O` (stereo not given), for which the Potency was 0.355 µM (active). Same read-out and setting: in the case of `Cc1cnc(NC(=O)C2CC(=O)N(c3cccc(Cl)c3)C2)s1` (stereo not given) it was 0.112 µM (active).

For the compound `CCN1CCN(C2=C(NS(=O)(=O)c3ccc(C)cc3)C(=O)c3ccccc3C2=O)CC1`, the Potency is 3.16 µM (active). Regarding `Oc1c(C(Nc2ccccn2)c2cccnc2)cc(Cl)c2cccnc12` (stereo not given), the Potency was 12.6 µM (active). On the same count and under the same terms, to `O=C(CSc1ccc2ccccc2n1)N/N=C/c1ccccc1O` belongs 14.1 µM (active); to `O=C(Cn1cnc([N+](=O)[O-])c1)Nc1cc(Oc2ccc(Cl)cc2Cl)cc([N+](=O)[O-])c1`, 2.82 µM (active); to `O=C(CP(=O)(c1ccccc1)c1ccccc1)N/N=C/c1cc(Br)cc(Br)c1O`, 1.58 µM (active). The same measure, in the same setting: to `O=C(Nc1ccc(N2CCN(C(=O)c3ccccc3)CC2)c(Cl)c1)c1ccc(Br)o1` belongs 2.51 µM (active); to `CSc1nc(-c2ccc(Cl)cc2)nc(N)c1C#N`, 2.82 µM (active).
